# Assay outcomes from PubChem.
# A selection: hits, their analogues and other compounds. The true share with any hit is near 4.7%.
# D1 PAM = potentiators of human D1 dopamine receptor; hit rate 0.036% among 360,000; potentiation, % at 10 µM; HEK293 TREx D1 cells, calcium flux, dopamine EC20 potentiation; in the data active = potentiation above about 30%; note: 0% is about no effect
# Target sequence (P21728 whole entry, looked up): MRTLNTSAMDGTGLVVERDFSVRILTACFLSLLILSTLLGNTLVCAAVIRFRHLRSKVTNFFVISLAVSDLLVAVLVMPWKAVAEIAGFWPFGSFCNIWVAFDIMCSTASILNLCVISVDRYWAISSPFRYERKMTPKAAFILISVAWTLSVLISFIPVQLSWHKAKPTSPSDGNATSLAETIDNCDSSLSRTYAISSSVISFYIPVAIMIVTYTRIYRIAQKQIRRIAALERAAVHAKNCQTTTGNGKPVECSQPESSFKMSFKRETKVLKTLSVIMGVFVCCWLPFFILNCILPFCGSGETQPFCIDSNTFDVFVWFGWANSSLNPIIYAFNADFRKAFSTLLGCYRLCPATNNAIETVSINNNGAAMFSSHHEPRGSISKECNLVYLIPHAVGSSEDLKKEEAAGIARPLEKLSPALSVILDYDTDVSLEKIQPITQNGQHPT
# TRHR ag = TRH receptor (human) agonism | P34981 | TRHR cells, calcium flux fluo-8, FDSS agonist mode | activation, % at 2 µM | hit rate 0.18% among 360,000; note: 0% is about no effect
#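 TRHR-expressing cells loaded with fluo-8 calcium dye; 23 nL library compound pin-transferred, kinetic FDSS fluorescence (Ex 480/Em 530) recorded about 180 s for agonist-induced calcium release, before a 10 nM TRH EC20 addition for potentiator mode.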
# TRHR PAM = TRH receptor (human) allosteric enhancement. P34981. TRHR cells, fluo-8 calcium fluorescence, EC20 TRH enhancement. enhancement, % at 2 µM. hit rate 0.66% among 360,000. AID 493056; in the data active = enhancement above about 30%; note: 0% is about no effect
#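 Enhancer read-out: after compound pinning and an initial kinetic agonist-mode read, an EC20 of TRH (10 nM final) was injected and fluo-8 calcium signal (Ex 480/Em 530) followed at 1 s/cycle for 100 cycles in TRHR-expressing cells.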
# D1 antag = antagonists of human D1 dopamine receptor | P21728 | HEK293 TREx D1 cells, calcium flux, dopamine EC80; stronger effect = lower value | activity change, negative = inhibition, % at 10 µM | hit rate 3.2% among 360,000 | AID 504652; in the data active = activity change below about -30%; note: % is set by controls: 0 for no effect and ±100 for the full control effect
#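 Tetracycline-induced HEK293 Trex D1 cells, force-coupled to calcium, dye-loaded; compounds added and read 180 s, then EC80 dopamine added and calcium flux tracked kinetically another 180 s.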
# D1 agonist = agonists of human D1 dopamine receptor | HEK293 T-REx D1 cells, calcium flux, agonist mode | hit rate 1% among 360,000 | P21728 | activation, % at 2 µM; note: 0% is about no effect
#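 Agonism was scored from calcium flux recorded over 180 s (1 read/s) after pintool compound addition, following a 10-cycle baseline. Cells were inducible force-coupled HEK293 TREx D1, plated overnight at 30 C and loaded with no-wash calcium dye.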
# Numbers without * were called inactive; . = not tested or not shown. Cut-off read from the data, not from the text of the source, unless noted: active = activation above about 30%; inactive = the rest.
SMILES,D1 PAM,TRHR ag,TRHR PAM,D1 antag,D1 agonist
N#C/C(=C(/O)c1ccc(Cl)cc1)c1nc2ccccc2[nH]1,8,0,-3,9,3
Cc1ccccc1NC(=O)c1ccc(NS(=O)(=O)c2cc(C(C)(C)C)cc(C)c2C)cc1,-5,0,0,-85*,0
CCC(NC(=O)Nc1cc(OC)ccc1OC)c1c(-n2cccc2)sc2c1CCN(CC)C2 (configuration not stated),3,0,-2,0,-1
O=C(NCCOc1ccc(F)cc1)C1CCC(=O)N(CCN2CCOCC2)C1 (configuration not stated),-5,1,-3,-53*,0
CC1=C(C(=O)OC2CCCCCC2)C(c2ccc(C)o2)C2=C(CCCC2=O)N1 (configuration not stated),-9,0,-5,-33*,-2
Cc1ccnc(NC(=O)C2CC(=O)N(Cc3ccccc3)C2)c1 (configuration not stated),1,1,4,-44*,22
CCc1c(C)nc2nncn2c1NCc1ccc(Cl)cc1,-3,3,-5,-2,5
CC(=O)Nc1ccc(SCc2c(C)noc2C)cc1,-5,0,3,-15,3
CNc1oc(-c2ccc(OCc3ccccc3)cc2)nc1C#N,-9,0,-7,-32*,5
CCOc1ccc(C(=O)Nc2ccc(-c3nc4cc(CC)ccc4o3)cc2)cc1,-2,0,2,12,3
COc1ccc(NS(=O)(=O)c2cccc(NC(=O)COc3ccc(OC)cc3)c2)cc1,-4,-1,5,-33*,21
CCn1c(C)nnc1SCC(=O)Nc1cccc(Cl)c1,0,0,2,-43*,-4
Cn1cccc1C(=O)NNC(=O)COc1ccccc1F,-7,0,-3,-47*,0
COc1ccc(OC)c(CNc2ccc([N+](=O)[O-])cc2C)c1,6,-1,-2,-37*,0
CCc1ccccc1NC(=O)c1cc2sc(Cl)cc2n1CC,-4,0,-6,-3,2
CC(C)C(NC(=O)OCc1ccccc1)C(=O)NC(Cc1ccc(O)cc1)C(=O)O (configuration not stated),6,0,-1,0,4
O=c1cc(N2CCOCC2)c2ccccc2o1,-3,0,-9,-1,2
COc1ccc(CNC(=O)Cn2c(=O)nc(-c3ccccc3F)c3cc(Cl)ccc32)cc1OC,0,-1,4,-18,-2
CC(=O)Nc1ccc(OCC(O)Cn2cnc3ccccc32)cc1 (configuration not stated),-4,1,2,-12,2
O=C(c1cccn1-c1nnc(N2CCCCC2)s1)N1CCN(c2ccccc2)CC1,1,-1,13,2,2
COc1ccc(N2CCN(CCCNC(=O)Nc3ccccc3Cl)CC2)cc1,-4,-1,-1,-6,12
O=C1NC2(CCCCC2)C(=O)N1CCS(=O)(=O)Oc1ccccc1,0,0,38*,-3,0
O=C(NCCCc1nc2ccccc2n1Cc1ccc(Cl)cc1)c1ccco1,-2,-1,8,-31*,81*
N#CC1=C(N)Oc2ccc3ccc(O)cc3c2C1c1cccnc1 (configuration not stated),-7,0,2,-76*,1
CCC(=O)/C=C1/Sc2ccccc2N1CC,-7,0,5,-3,1
SMILES,D1 PAM,TRHR ag,TRHR PAM,D1 antag,D1 agonist
CCCCCc1cc(=O)oc2c(C(CCN3CCCC(C)C3)c3cc(OC)c(OC)c(OC)c3)c(OC)cc(OC)c12 (configuration not stated),-10,0,1,-47*,22
CCOc1ccc(N/N=C(/C#N)C(N)=O)cc1,-1,0,1,16,1
C/C(=N\NC(=O)c1ccco1)c1ccc(NC(=O)C(F)(F)F)cc1,-4,0,39*,-18,5
CCOc1ccc2ncc3c(-c4ccc(C)cc4)nn(-c4cccc(F)c4)c3c2c1,0,1,2,1,3
COc1cc(CC(=O)Nc2ccc(Cl)c(C(F)(F)F)c2)cc(OC)c1OC,-3,2,1,-35*,12
CCOC(=O)Cn1c(=O)n(C2CCCC2)c(=O)c2ccccc21,6,-1,41*,7,0
COC(=O)c1ccc(N2CCCCC2)c(NS(=O)(=O)c2ccc(C)cc2)c1,-2,0,13,14,1
CCOC(=O)c1c(C)c(-c2ccccc2)n(CC(=O)Nc2cccc(C)c2C)c1C,-5,0,-10,-5,0
N#Cc1ccccc1S(=O)(=O)N1CCN(S(=O)(=O)c2ccc3c(c2)OCCO3)CC1,1,1,-1,-37*,8
Cc1ccc(S(=O)(=O)NCCSc2nnnn2-c2ccccc2)cc1,-3,-2,2,-1,0
O=C(CSc1nccn1Cc1ccc(F)cc1)NCc1ccc(F)cc1,0,0,-2,8,0
Cc1ccc(C(=O)OCC(=O)N2CCCC2)cc1,-7,0,13,-56*,1
CC(Sc1nnc(NCc2ccccc2)s1)C(=O)Nc1ccc2c(c1)C(=O)c1ccccc1C2=O (configuration not stated),-6,0,0,-33*,4
CCc1nc(NC(C)(C)C)c2cnn(-c3ccccc3)c2n1,6,1,-5,32,32*
Cc1ccccc1NC(=O)Cn1c(=O)n(CCC(=O)N2CCc3ccccc3C2)c(=O)c2ccccc21,2,-2,-8,-2,0
CCCCc1n[nH]c2c1/C(=N/OCC)CC(C)(C)C2,35*,-1,6,62,62*
Cc1sc2nc(C)n(/N=C/c3ccc(O)cc3O)c(=O)c2c1C,-7,0,-8,-84*,14
COc1ccc(/C=C/C(=O)OCC(=O)c2ccc3c(c2)NC(=O)CO3)cc1,30*,1,15,8,1
CCc1ccccc1N(CC)C(=O)CCc1nc(-c2ccc(C)cc2)no1,-7,0,3,-3,34*
CCOc1cc(/C=N/NC(=O)CSc2nncn2C)ccc1OCC(N)=O,5,0,2,17,5
CC(C)(C)N(Cc1ccccc1)C(=O)COC(=O)c1ccccc1SCC(=O)N1CCCC1,-6,0,-1,-38*,0
Cc1cccc(C)c1NC(=O)CN(C)C(=O)[C@H](C)NC(=O)c1ccco1,7,0,-3,-80*,4
COc1ccccc1CNC(=O)c1cc(S(=O)(=O)N2CCCC(C)C2)cn1C (configuration not stated),-1,-1,38*,-17,2
COc1ccc2[nH]c3c(N4CCc5ccccc5C4)ncnc3c2c1,-7,0,-4,-32*,8
